# Screening data from PubChem.
# CHRM1 PAM = potentiates human M1 receptor response to acetylcholine; activation, % at 3 µM; AID 588819; CHO-K1 hM1, Fluo-8 calcium fluorescence, ACh EC20; 0% = ACh EC20, 100% = maximal ACh; P11229; hit rate 0.088% among 360,000; in the data active means activation above about 19%, passing the limit was not always enough
# Target sequence (P11229 whole entry, looked up): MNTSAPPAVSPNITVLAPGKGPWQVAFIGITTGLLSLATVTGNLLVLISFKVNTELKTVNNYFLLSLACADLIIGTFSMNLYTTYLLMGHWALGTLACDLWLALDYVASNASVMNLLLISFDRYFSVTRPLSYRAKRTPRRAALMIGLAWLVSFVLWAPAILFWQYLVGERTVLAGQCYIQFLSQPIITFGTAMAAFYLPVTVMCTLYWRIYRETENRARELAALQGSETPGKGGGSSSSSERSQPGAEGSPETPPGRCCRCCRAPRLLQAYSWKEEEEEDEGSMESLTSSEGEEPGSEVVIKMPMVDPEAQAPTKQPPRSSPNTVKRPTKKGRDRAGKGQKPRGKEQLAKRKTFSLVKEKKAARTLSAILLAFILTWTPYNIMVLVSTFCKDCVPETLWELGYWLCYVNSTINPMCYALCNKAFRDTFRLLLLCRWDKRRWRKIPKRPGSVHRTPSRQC
# CHRM1 agonist = activates human CHRM1 receptor; P11229; CHO-K1 hM1, Fluo-8 calcium fluorescence, agonist mode; 0% DMSO, 100% acetylcholine EC100; activation, % at 3 µM; hit rate 0.33% among 360,000;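 active means activation above the run's mean compound activation plus 3 SD, cut at about 16% in these data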;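 further: peak over basal fluorescence ratio within a 140 s kinetic read after compound addition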
# CHO-K1 Ca antag = nonselective inhibitor or artifact in parental CHO-K1 cells | inhibition, % at 3 µM | hit rate 0.6% among 360,000 | ATP-induced calcium, Fluo-8 fluorescence;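 active means inhibition above a per-plate cutoff, the plate's mean sample inhibition plus 3 SD, cut at about 24% in these data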;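 further: 0% = DMSO plus EC80 ATP and 100% = DMSO alone without ATP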
# CHRM1 antagonist = blocks human M1 muscarinic receptor; P11229; CHO-K1 hM1, Fluo-8 calcium fluorescence, ACh EC80 antagonist; inhibition, % at 3 µM; hit rate 1.3% among 360,000;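 active means percent inhibition above its own plate's cutoff, namely the mean of that plate's compound wells plus 3 SD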;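 further: peak over basal fluorescence ratio during 140 s after agonist addition; 0% = ACh EC80 plus DMSO and 100% = DMSO alone without agonist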
# CHO-K1 Ca PAM = counter-screen for M1 PAMs: effect in parental CHO-K1 cells | ATP EC20, Fluo-8 calcium fluorescence; 0% at ATP EC20, 100% at ATP max | hit rate 0.02% among 360,000 | activation, % at 3 µM;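 active means activation above the run cutoff, the mean activation of all test compounds plus 3 SD, cut at about 40% in these data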;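 further: peak over basal fluorescence ratio in a 140 s read after ATP addition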
# CHO-K1 Ca ag = M1 agonist counterscreen hit in parental CHO-K1 cells | Fluo-8 calcium fluorescence; scaled to maximal ATP response, vehicle zero | activation, % at 3 µM | hit rate 0.48% among 360,000 | AID 602248; in the data active means activation above about 15%;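 further: untransfected CHO-K1 host cells lacking M1 receptor as counterscreen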
# Starred values were filed as active, the others as inactive. This is a sample that favours compounds with a hit; in the whole collection about 2.4% have one here.
SMILES,CHRM1 PAM,CHRM1 agonist,CHO-K1 Ca antag,CHRM1 antagonist,CHO-K1 Ca PAM,CHO-K1 Ca ag
CCOc1ccc(C(CC(=O)O)NC(=O)C(CC)c2ccccc2)cc1 (stereo not given),8,-4,-3,-12,-12,0
O=C(Nc1cccc(Cl)c1)Nc1nc(-c2ccc(Cl)cc2)cs1,-5,3,22,30*,4,5
CSc1ccccc1OCc1cc(C(=O)N2CCCC(C)C2)no1 (stereo not given),4,-5,-5,1,18,0
COc1cc(C(=O)O/N=C2\CCCc3c2ccc(OC)c3[N+](=O)[O-])cc(OC)c1OC,-17,-4,8,25*,-5,1
CN(C)CCCn1c(SCC(=O)N2CC(=O)Nc3ccccc32)nc2ccccc2c1=O,0,-8,-14,-1,13,0
CCC(=O)N1CCC(C)(C(=O)NCc2ccc(F)cc2)C1 (stereo not given),-3,-6,-13,2,21,1
O=C(NCc1ccccn1)c1ccc(CNS(=O)(=O)c2ccc(F)cc2)cc1,8,-4,-10,-3,27,2
CCOC(=O)C(=CNc1ccc(OC)cc1[N+](=O)[O-])C(=O)OCC,15,-1,-13,-14,10,0
CCOC(=O)c1ccc(NC(=O)Nc2ccc(F)cc2)cc1,-15,10,49*,21*,-6,12
CC(=O)c1ccc(NC(=O)Cn2cnc(S(=O)(=O)N3CCc4ccccc43)c2)cc1,11,2,25*,-5,-24,0
COC(=O)c1cc2occc2n1Cc1nc(-c2ccccc2F)oc1C,-24,-6,-9,53*,9,0
O=C(CSc1nc(O)cc(=O)[nH]1)N1c2ccccc2CCc2ccccc21,20,-2,4,-12,-1,-1
CC(C)N(CCNC(=O)c1oc(=O)c2ccccc2c1-c1ccccc1)Cc1ccco1,-17,-13,3,15,13,11
CCCOC(=O)C1=C(C)NC2=C(C(=O)CCC2)C1c1ccc(N(C)C)cc1 (stereo not given),-25,-10,2,26*,8,-1
CCOc1cc(/C=C/C(=O)Nc2ccc(C(=O)NCCN(CC)CC)cc2)ccc1OCC(C)C,-22,-5,-18,64*,14,0
Cc1ccc2nc(NC(=O)COC(=O)CSc3nc(C)cc(C)n3)sc2c1,-5,-2,-3,1,1,2
CCOC(=O)C1CCCN(C(=O)CCn2nnnc2CN2CCOCC2)C1 (stereo not given),-13,32*,1,17,23,0
CC1(C)CC(C(CCN(Cc2ccccc2)C(=O)c2ccco2)c2ccc(F)cc2)CCO1 (stereo not given),-19,-3,4,36*,12,5
N#CC1(NC(=O)COc2cc(F)ccc2[N+](=O)[O-])CCCCC1,-11,-6,-4,22,-12,2
Cc1ccc(-c2nnn(CC(=O)N(CC(=O)NC3CCCC3)c3cccc(F)c3)n2)o1,11,-1,-11,-7,-18,1
CC1CCCC(NC(=O)CCNS(=O)(=O)c2ccc(Br)cc2)C1C (stereo not given),5,0,-12,-9,16,6
Cc1cc(/C=C2\C(=N)N3C(SCc4ccccc4)=NSC3=NC2=O)c(C)n1Cc1ccccc1,5,-4,-4,-5,15,3
Cc1ccc(C(=O)/C=C/c2cn(CC(O)CN3CCOCC3)c3ccccc23)cc1 (stereo not given),6,-6,1,2,20,16*
O=C(NCC1(N2CCCCC2)CCCCC1)c1ccc(NS(=O)(=O)c2ccccc2)cc1,5,-8,28*,-13,-4,1
CC1(C)O[C@@H](CC(=O)O)[C@]23CO[C@H](C(=O)[C@]4(C)C2CC[C@@]2(C)[C@H](c5ccoc5)OC(=O)C5O[C@]524)[C@@H]13 (stereo not given in full),7,-3,-11,-5,7,0
SMILES,CHRM1 PAM,CHRM1 agonist,CHO-K1 Ca antag,CHRM1 antagonist,CHO-K1 Ca PAM,CHO-K1 Ca ag
O=C(Cn1cc([N+](=O)[O-])cn1)Nc1cccnc1,9,-4,-11,-5,10,0
CC1=C(C(=O)N(C(C)C)C(C)C)CC(CC(=O)NCc2ccco2)C(=O)N1Cc1ccc(C(C)(C)C)cc1 (stereo not given),2,-8,-17,-27,4,-1
COc1ccccc1N1CCN(C(=O)c2n[nH]c3ccccc23)CC1,8,-3,-13,-5,14,2
CCOC(=O)c1cc2sccc2n1CC(=O)Nc1ccc(OC)cc1OC,-4,-5,-1,7,8,1
CCN1CCN(c2ccc(N3CCN(C(=O)c4ccc(Br)o4)CC3)nn2)CC1,-18,-5,-7,35*,-23,0
O=C(NCc1cccc(F)c1)c1cccc2c1C(=O)c1ccc(N3CCCC3)cc1S2(=O)=O,-18,27*,-7,33*,13,13
C[C@@H]1CC2OC(=O)[C@@]3(C)C(=O)CC[C@@](C)(C23)[C@@]1(O)CCc1ccoc1 (stereo not given in full),-11,0,13,21,1,6
CC(=O)Nc1ccc(S(=O)(=O)NCC(=O)OCC(=O)NCc2ccco2)cc1,5,0,28*,-19,-30,0
N#Cc1c(-c2ccccc2)nc(-c2cccnc2)[nH]c1=O,-4,-3,0,4,4,1
C/C(=N\NC(=O)c1ccn(C)n1)c1cccc(NC(=O)c2ccncc2)c1,0,-5,-5,-3,17,1
CN(C)c1ccc(/C=C(/NC(=O)c2ccccc2)C(=O)N2CCCC2)cc1,9,1,-4,-10,2,3
CCOc1ccccc1OCCCC(=O)N1CCN(S(=O)(=O)c2cc(F)ccc2F)CC1,-2,-4,28*,12,-18,0
FC(F)c1nc2nc(Cl)c(Cl)nc2[nH]1,0,5,-3,-15,16,0
CC(C)(CNC(=O)c1cccc(S(=O)(=O)Nc2ccc(SC(F)F)cc2)c1)N1CCOCC1,-15,1,9,35*,-17,1
CN(C)C(CNC(=O)c1cccc(NS(=O)(=O)c2ccc(Br)cc2)c1)c1ccco1 (stereo not given),-26,-7,3,70*,1,1
COc1ccc(C(=O)CSc2nnc(CN3CCCCC3)n2-c2ccc(F)cc2)cc1,5,17*,-7,-3,27,20*
Cn1cnnc1SCc1ccc(C(=O)N=Nc2c(O)n(C)c3ccccc23)cc1,-5,-7,-3,2,27,3
CN(C)CCCN1c2ccccc2Sc2ccc3ccccc3c21,-30,-6,-3,82*,6,6
COc1ccccc1NS(=O)(=O)c1cccc(-n2c(O)c(C=Nc3ccccc3C(=O)O)c3ccccc3c2=O)c1,-2,-5,-15,70*,17,-1
Cc1ccccc1-c1nnn(Cc2cccc(S(=O)(=O)N3CCOCC3)c2)n1,-11,4,8,19,-5,15*
Cc1ccc(S(=O)(=O)NN=CC2(c3ccccc3)CC2)cc1,6,-3,-5,-20,42*,0
CN1CCS/C1=C/C=C1/SC(=S)N(Cc2ccccc2)C1=O,-8,12,16,25,11,11
